Compound activity as filed in PubChem.
DT40 TDP1 no CPT: qHTS for Inhibitors of human tyrosyl-DNA phosphodiesterase 1 (TDP1): qHTS in cells in absence of CPT; AID 686978, 2013; DT40 Tdp1-/- hTDP1 cells, no CPT, ATP luminescence, 48 h; 15% of 420,000 active; Potency, µM (highest dose often 46.2 µM), inactives show at the top dose activity change, negative = growth inhibition, most hits filed as inhibitors; further: potency means the concentration at half of the fitted maximal effect; nearly all actives have a fitted effect of over 55% in size
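Cells were dispensed at 400 per well, compounds added by pin tool, plates incubated ≥48 hr at 37 °C, then CellTiter-Glo added for 30 min at room temperature before luminescence reading. Line: DT40 Tdp1-/- complemented with hTDP1; camptothecin omitted.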
IL-1B inflam inh: blocks inflammasome-driven IL-1 beta release; THP-1 LPS/ATP IL-1B secretion, AlphaLISA, 16 h; hits give low values; activity change, % at 57.5 µM; 4.7% of 360,000 active; AID 743279; in the data active means activity change below about -50%; inconclusive means mostly about -30% to -49%
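Secreted IL-1B measured by AlphaLISA bead assay after 16 h compound exposure of THP-1 cells; compounds (final up to 57.5 uM) added 1 h before LPS (250 ng/mL) and ATP (1.25 mM) stimulation; lower signal means less secretion.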
ELG1 DNA repair: inhibitors of ELG1-dependent DNA repair in HEK293T cells; HEK293T ELG1-luciferase reporter, luminescence, 16 h; DNA damage induced by 5-fluorouridine; AID 504467; 2.3% of 330,000 active; Potency, µM (titrated, usually from 46.1 µM), without a hit: top-dose activity change, negative = inhibition, usual class: inhibitors; further: potency means the concentration at half of the fitted maximal effect; nearly all actives have a fitted effect of over 55% in size
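5-Fluorouridine DNA damage + compound/DMSO, 2,000 cells/well, 16 h, 37 °C/5% CO2. ONE-Glo, 30 min RT, luminescence. Readout = decrease in reporter signal.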
TDP1 cell CPT: DT40-hTDP1 cell growth loss with CPT; chicken DT40 Tdp1-/-;hTDP1 cells + 20 nM CPT, ATP luminescence, 48 h; Potency, µM (highest dose often 46.2 µM), for the others: at the highest dose activity change, negative = growth inhibition, most hits filed as inhibitors; 12% of 420,000 active; AID 686979; further: potency means the concentration at half of the fitted maximal effect; nearly all actives have a fitted effect of over 55% in size
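Chicken DT40 Tdp1-/- cells complemented with human TDP1, 400 cells/well, exposed to compounds plus 20 nM camptothecin for at least 48 h at 37 C; viability read as ATP content by CellTiter-Glo luminescence.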
Giardia kill: Giardia lamblia killing. Giardia lamblia trophozoite viability. activity change, % at 7.66 µM, hits read low. 0.15% of 340,000 active; in the data active means activity change below about -80%; inconclusive means between about -30% and that limit;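 further: parasites exposed to compound for two days anaerobically before the ATP read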
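Viability, read as ATP luminescence: trophozoites at 100 cells/well, compound added, 48 hrs anaerobic at 37 deg C, then 15-30 min room-temperature development before reading.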
TDP1 inh: blocks human tyrosyl-DNA phosphodiesterase 1 | 0.28% of 350,000 active | Potency, µM (doses to about 130 µM), for inactives: at the top dose activity change, negative = inhibition, most hits filed as inhibitors | recombinant TDP1, AlphaScreen DNA substrate cleavage | Q9NUW8; further: potency means the concentration at half of the fitted maximal effect; nearly all actives have a fitted effect of over 40% in size
Target sequence (Q9NUW8 whole entry, looked up): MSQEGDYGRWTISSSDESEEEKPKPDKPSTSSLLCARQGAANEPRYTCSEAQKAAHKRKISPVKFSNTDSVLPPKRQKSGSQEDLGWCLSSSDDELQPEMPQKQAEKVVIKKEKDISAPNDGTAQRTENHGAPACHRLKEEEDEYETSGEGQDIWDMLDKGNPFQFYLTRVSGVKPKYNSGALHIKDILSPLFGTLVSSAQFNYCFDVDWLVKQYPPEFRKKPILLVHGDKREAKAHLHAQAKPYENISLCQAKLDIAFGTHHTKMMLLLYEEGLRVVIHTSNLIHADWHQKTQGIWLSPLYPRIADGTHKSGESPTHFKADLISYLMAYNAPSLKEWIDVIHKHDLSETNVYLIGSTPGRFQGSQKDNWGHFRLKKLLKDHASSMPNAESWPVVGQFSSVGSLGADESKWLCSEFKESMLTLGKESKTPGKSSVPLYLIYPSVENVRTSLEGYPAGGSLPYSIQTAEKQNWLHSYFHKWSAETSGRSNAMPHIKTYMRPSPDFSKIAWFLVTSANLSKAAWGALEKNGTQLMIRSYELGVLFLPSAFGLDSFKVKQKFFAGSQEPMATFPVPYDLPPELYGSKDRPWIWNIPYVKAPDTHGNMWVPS
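Recombinant human Tdp1 (E. coli-expressed, 1 nM final) preincubated with compounds 15 min at room temperature, then 5'-biotin/3'-phosphotyrosine-FITC DNA substrate (15 nM final) added for 5 min. AlphaScreen beads (10 ug/ml final) added 10 min; cleavage lowers signal.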
An asterisk follows results filed as active; ? = inconclusive; / = no result given; [ ] = dose if it differs, or a comment. Compounds with a hit are over-represented: about 19% of the library has one in this group of screens. Unless noted, the call rests on the fitted dose curve; in most records, active means well fitted curve in the direction sought with a large enough effect; inconclusive means small, poorly fitted or top-dose-only effect, or another doubt; inactive means no such curve, though single readings can be large; an effect the other way counts as inactive or inconclusive. On the % scale 0 is the no-effect control and ±100 the full control effect.

SMILES | DT40 TDP1 no CPT | IL-1B inflam inh | ELG1 DNA repair | TDP1 cell CPT | Giardia kill | TDP1 inh
Cc1ccc(-c2csc(N(CCCN3CCOCC3)C(=O)c3ccco3)n2)cc1 | 20.6µM* | -53.3* | ? | ? | -0.8 | 7.7%
Cc1ccc(C)c(CN2CCCN(Cc3ccc(F)cc3)S2(=O)=O)c1 | ? | / | / | ? | / | 0.0%
CCn1c2ccccc2c2cc(NC(=O)c3cc(C)on3)ccc21 | 18.4µM* | ? | ? | ? | -3.7 | 3.7%
Cc1ccc(C)c(N(C(=O)CNC(=O)c2ccco2)C(C(=O)NCC2CCCO2)c2ccccc2)c1 (centres undefined) | -20.0% | -11.0 | -13.5% | ? | 2.5 | /
Cc1ccccc1CNc1ncnc2c1ncn2[C@@H]1O[C@H](CO)[C@@H](O)[C@H]1O | 11.9µM* | / | / | ? | / | /
CC(Sc1nnc(-c2ccccc2)c(-c2ccccc2)n1)C(=O)N1CCc2ccccc21 (centres undefined) | 16.4µM* | -6.8 | -2.5% | ? | -1.2 | -2.7%
CC(Sc1nc2c([nH]c3ccccc32)c(=O)n1-c1ccccc1)c1ccccc1 (centres undefined) | ? | / | / | ? | / | 5.5%
COc1ccccc1N(C)S(=O)(=O)c1ccc(Cl)c(C(=O)N2CCC2)c1 | ? | 16.6 | 11.1% | 16.4µM* | 1.4 | 0.7%
CCN(CC)S(=O)(=O)c1cccc(C(=O)N[C@H](C(=O)NCc2ccccc2F)C(C)C)c1 | ? | 29.4 | ? | ? | -4.4 | 0.0%
COc1ccc(CC(=O)OCC(=O)Nc2ccc(Br)cc2)cc1 | -2.2% | 1.1 | 4.9% | -6.3% | 12.0 | -5.1%
COc1ccc(NC(=S)NC(NC(=O)/C=C/c2ccccc2)C(Cl)(Cl)Cl)cc1 (centres undefined) | 18.4µM* | -4.2 | -5.1% | ? | 18.9 | -2.0%
O=C1c2ccccc2CCc2ccccc21 | -0.8% | -9.0 | / | -0.7% | 9.0 | /
C#CCN(CC=C)C(=O)c1ccc(OC2CCN(S(=O)(=O)N(C)C)CC2)cc1 | ? | 0.0 | 20.6µM* | ? | -12.2 | /
O=C(CN1CC[n+]2c(-c3cccs3)csc21)c1ccc(Br)cc1 | 3.66µM* | ? | ? | 1.84µM* | -1.3 | 10.3%
CC(=O)Nc1ccc(C(=O)N/N=C/c2ccccc2OC(=O)c2ccc(Cl)cc2)cc1 | 10.3µM* | 70.6 | ? | 9.2µM* | 12.6 | 7.0%
CCN1CCN(c2ncnc3c2cnn3-c2ccc(C)c(Cl)c2)CC1 | -20.6% | / | / | -17.7% | / | 7.8%
CCC1(C)CC(=O)c2c(ccc3oc(C(=O)NCc4ccccc4)c(C)c23)O1 (centres undefined) | 16.4µM* | / | / | 29.1µM* | / | 5.1%
Cc1c(Cl)cccc1NC(=O)c1cc(-c2ccccc2O)n[nH]1 | ? | -60.4* | ? | ? | -10.4 | -1.8%
O=C(NC1CCCCC1)N1CCc2ccccc2C1 | -17.8% | -78.7* | -5.1% | -11.2% | 21.7 | 8.3%
CC(=O)Nc1ccc(NC(=O)COC(=O)c2cc(S(=O)(=O)N(C)C)ccc2N2CCCC2)cc1 | ? | 47.6 | -26.2% | -25.3% | -1.0 | 4.0%
Cc1cccc(-c2noc(-c3ccccc3NC(=O)C3CC(=O)N(c4ccccc4C)C3)n2)c1 (centres undefined) | 14.6µM* | / | / | 23.1µM* | / | 5.7%
Cc1cc(=O)c2c(O)cc(O)c(C)c2o1 | 20.6µM* | / | / | ? | / | 6.8%[56.1 µM]
O=c1nccc(N/N=C/c2ccccc2O)[nH]1 | 0.326µM* | 47.2 | ? | 0.231µM* | -12.3 | /
CC(=O)C1CCC2C3CC=C4CC(SC(=N)N)CCC4(C)C3CCC12C (centres undefined) | 8.2µM* | -102.7* | / | 13µM* | -2.0 | /
Cc1cccc(/C=N/NC(=O)c2cc(-c3cccnc3)nc3c2c(C)nn3-c2ccccc2)c1 | 23.1µM* | -13.1 | ? | ? | 1.8 | 2.7%
SMILES | DT40 TDP1 no CPT | IL-1B inflam inh | ELG1 DNA repair | TDP1 cell CPT | Giardia kill | TDP1 inh
COc1ccccc1NC(=O)N1CCC(c2nc3ccccc3o2)CC1 | ? | 12.0 | 3.9% | -18.7% | -14.7 | 0.0%
O=C(Cc1ccc(-n2c(=O)[nH]c3ccsc3c2=O)cc1)N1CCN(c2ccc(Cl)cc2)CC1 | ? | -75.2* | ? | ? | 2.3 | 3.4%
CC[N+]1(CC(=O)c2ccc(OC)cc2)CCCCC1 | -13.8% | / | / | 10.4% | / | /
O=c1cc[nH]c2cccc(Cc3ccccc3)c12 | 13µM* | -8.7 | -11.4% | ? | 2.6 | 0.0%
Cc1ccccc1CN1CCSc2sccc2C1=O | -18.5% | 0.0 | 14.4% | -15.7% | -6.4 | 5.0%
O=C1OC2(c3cc(Br)c(O)c(Br)c3Oc3c2cc(Br)c(O)c3Br)c2c(Cl)c(Cl)c(Cl)c(Cl)c21 | / | / | / | / | / | 21.7%
CCC(CC)c1nnc(NC(=O)CCCN2C(=O)c3ccccc3C2=O)s1 | -1.4% | -1.2 | -4.4% | 6.6% | -0.2 | 4.9%
COC(=O)c1ccc(C(NC(=O)OCc2ccccc2)/C(F)=C/[C@@H](C)C(=O)NCc2ccc(OC)c(OC)c2)cc1 (some centres undefined) | ? | -8.6 | 18.4µM* | 23.1µM* | 0.7 | 2.6%
Cc1ccc(CN2CCN(Cc3cnn(-c4ccc(Cl)cc4)c3)CC2CCO)o1 (centres undefined) | ? | -56.9* | ? | ? | -8.2 | -2.6%
CCC1C(=O)n2nc(-c3ccccc3)cc2N=C1C (centres undefined) | 10µM* | 25.1 | ? | 8.2µM* | -13.6 | -1.2%
CC(C)NC(=O)C1(C)CSCC(=O)N1CC(F)(F)F (centres undefined) | 10.2% | -15.0 | / | -2.9% | / | /
Cc1cnc(C)c(Nc2nc(C(N)Cc3ccccc3)cs2)n1 (centres undefined) | ? | -17.6 | / | ? | / | /
COc1ccccc1N(C)S(=O)(=O)c1ccc(C(=O)Nc2ccc(C(N)=O)cc2)cc1 | ? | 18.5 | ? | ? | 0.0 | -2.0%
COc1ccc(-c2nc(C)ncc2-c2ccc(Cl)cc2)c(O)c1 | -10.8% | -12.5 | -0.8% | 14.6µM* | 1.6 | /
CC(NC(=O)c1ccc([N+](=O)[O-])o1)C1CC2CCC1C2 (centres undefined) | ? | -91.8* | -12.2% | 20.6µM* | ? | -5.3%
